# Sampled rows, rich in hits. Any-hit rate of the full collection: about 6.3%.
# TGFb SMAD3 inh = TGF-b pathway inhibition | 410,000 tested, 1.2% active | Potency, µM (series often up to 46.1 µM), for the others: at the highest dose activity, negative = inhibition, usual class: inhibitors | HepG2 CAGA-GFP TGF-b/SMAD3 reporter, GFP fluorescence, 18 h; TGF-beta stimulated, 500 pg/mL final; further: on the % scale 0 is the no-effect control and ±100 the full control effect; nearly all actives have a fitted effect of over 65% in size
#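 Read-out: total well GFP (ex488/em500-530) summed from mean per-cell fluorescence. Cells: HEPG2 CAGA-GFP, 1% FBS DMEM, 18 h at 37 degrees C with 500 pg/mL final TGF-beta. Unstimulated wells served as the full-inhibition control; stimulated DMSO wells = 0%.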
# RORg inh = blocks mouse ROR gamma transcriptional activity; P51450; Drosophila S2 Gal4-RORgamma UAS-luciferase reporter, 20 h; Potency, µM (highest dose often 53.6 µM), for inactives: at the top dose activity change, negative = inhibition, hits mostly inhibitors; 310,000 tested, 5.4% active; AID 2551; further: on the % scale 0 is the no-effect control and ±100 the full control effect; nearly all actives have a fitted effect of over 60% in size
# Target sequence (P51450 whole entry, looked up, the tested form may be a part): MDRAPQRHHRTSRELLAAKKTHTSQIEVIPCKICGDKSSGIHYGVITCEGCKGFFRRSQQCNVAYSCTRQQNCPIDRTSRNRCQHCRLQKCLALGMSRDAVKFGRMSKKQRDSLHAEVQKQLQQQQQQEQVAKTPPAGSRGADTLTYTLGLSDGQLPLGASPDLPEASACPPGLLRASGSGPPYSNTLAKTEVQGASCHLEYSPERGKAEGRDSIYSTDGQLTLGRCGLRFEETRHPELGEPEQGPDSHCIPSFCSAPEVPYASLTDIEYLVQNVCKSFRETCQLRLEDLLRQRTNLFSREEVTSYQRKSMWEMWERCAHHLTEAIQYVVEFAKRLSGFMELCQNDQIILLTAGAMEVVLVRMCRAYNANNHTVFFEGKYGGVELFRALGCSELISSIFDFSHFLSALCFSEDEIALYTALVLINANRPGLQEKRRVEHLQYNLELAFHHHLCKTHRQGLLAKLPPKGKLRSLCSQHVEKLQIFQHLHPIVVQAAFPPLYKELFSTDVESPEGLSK
#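 ROR gamma transcriptional activity was tracked as Gal4-UAS luciferase output in stably transfected Drosophila Schneider cells, with compound added 1 hr before 700 uM copper sulfate induction and a 20 hr ambient-temperature incubation.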
# ATXN2 expr inh = ATXN2 expression inhibition | 360,000 tested, 0.72% active | Potency, µM (highest dose often 57 µM), inactives show at the highest dose activity change, negative = inhibition, hits mostly inhibitors | HEK-293 ATXN2-luciferase reporter, luminescence, 24 h | AID 1745845; further: on the % scale 0 is the no-effect control and ±100 the full control effect; nearly all actives have a fitted effect of over 55% in size
#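 ATXN2-luciferase reporter cells (luciferase flanked by upstream and downstream ATXN2 gene portions) were treated 24 h at 37 °C with compounds at up to 57 uM. SteadyGlo luminescence gave expression; GF-AFC fluorescence gave viability.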
# VP16 counter = Gal4-VP16 reporter inhibition counter-screen | Drosophila S2 Gal4-VP16 UAS-luciferase, luminescence, 20 h | Potency, µM (titrated, usually from 53.6 µM), inactives show at the highest dose activity, negative = inhibition, usual class: inhibitors | 310,000 tested, 3.5% active;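 further: Gal4-VP16 expression switched on by copper sulfate through the metallothionein promoter; on the % scale 0 is the no-effect control and ±100 the full control effect; nearly all actives have a fitted effect of over 50% in size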
# S2 tox = reduces viability in counter-screen for ATXN expression inhibitors. AID 651635. 400,000 tested, 0.49% active. S2 cells (HEK-293 line with an ATXN2-luciferase reporter) viability, CellTiter-Fluor protease fluorescence, 24 h. Potency, µM (top dose mostly 56.7 µM), usual class: cytotoxic; further: nearly all actives have a fitted effect of over 40% in size
# HepG2 tox-1 = counter-screen for TGF-b inhibitors: cytotoxicity in HepG2 cells; HepG2 CAGA-GFP viability, ATP luminescence, 18 h; Potency, µM (series often up to 46.1 µM), inactives show at the highest dose activity change, negative = cytotoxicity, hits mostly cytotoxic; 410,000 tested, 0.76% active
#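 HepG2 CAGA-GFP cells (1000/well, DMEM with 1% FBS) received compound, then TGF-beta at 500 pg/mL final, and were incubated 18 hours at 37 degrees C. Viability was read by CellTiter-Glo luminescence. Media-only wells were set as complete cell-killing and DMSO as no toxicity.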
# TGFb confirm = confirmation of TGF-b signaling inhibitors in HepG2 reporter cells | 1,600 tested, 63% active | Potency, µM (series often up to 46.1 µM), for the others: top-dose activity, negative = inhibition, usual class: inhibitors | HepG2 CAGA-GFP TGF-b reporter, GFP fluorescence, 18 h; cells stimulated with TGF-beta, 500 pg/mL | shares compounds with TGFb SMAD3 inh; further: on the % scale 0 is the no-effect control and ±100 the full control effect; nearly all actives have a fitted effect of over 65% in size
# HepG2 tox-2 = toxic to HepG2 cells in TGF-b counterscreen. shares compounds with TGFb SMAD3 inh. HepG2 CAGA-GFP viability, ATP luminescence, 18 h; cells stimulated with TGF-beta, 500 pg/mL. 1,600 tested, 27% active. AID 720535. Potency, µM (doses to about 46.1 µM), for the others: at the top dose activity, negative = cytotoxicity, actives largely listed as inhibitors; further: on the % scale 0 is the no-effect control and ±100 the full control effect; nearly all actives have a fitted effect of over 70% in size
# CCL64 TGFb inh = orthogonal confirmation of TGF-b inhibitors in CCL64 cells; shares compounds with TGFb SMAD3 inh; CCL64 CAGA-GFP reporter, TGF-b stimulated, GFP fluorescence, 18 h; Potency, µM (series often up to 46.1 µM), inactives show top-dose activity, negative = inhibition, actives largely listed as inhibitors; 1,600 tested, 41% active; AID 720536; further: nearly all actives have a fitted effect of over 65% in size
# TGFb COP inh = blocks TGF-b signaling in HepG2 COP reporter. HepG2 COP-GFP TGF-b reporter, GFP fluorescence, 18 h; cells stimulated by added recombinant TGF-beta. shares compounds with TGFb SMAD3 inh. 1,600 tested, 3% active. Potency, µM (series often up to 46.1 µM), for the others: top-dose activity, negative = inhibition, usual class: inhibitors. AID 720537; further: nearly all actives have a fitted effect of over 70% in size
# * marks the source's active call; other numbers are inactive results; i = inactive; ? = inconclusive; nt = not tested or not shown; [ ] = another dose, or the depositor's remark. The call rests on the fitted dose curve; in most records, active means well fitted curve in the direction sought with a large enough effect; inconclusive means small, poorly fitted or top-dose-only effect, or another doubt; inactive means no such curve, though single readings can be large; an effect the other way counts as inactive or inconclusive. Potency means the concentration at half of the fitted maximal effect.
SMILES,TGFb SMAD3 inh,RORg inh,ATXN2 expr inh,VP16 counter,S2 tox,HepG2 tox-1,TGFb confirm,HepG2 tox-2,CCL64 TGFb inh,TGFb COP inh
CCOC(=O)N(C)c1c(CC)nc2c(OCc3ccc(C(F)(F)F)cc3)cccn12,?,nt,?,nt,i,-12%,?,-19%,4%,0%
CN(C)c1ccc(/C=C/c2ccnc3ccc(I)cc23)cc1,8%,nt,nt,nt,nt,-15%,nt,nt,nt,nt
C[n+]1ccc(C(c2c[nH]c3ccccc23)c2cc[n+](C)c3ccccc23)c2ccccc21,?,nt,nt,nt,nt,-77%,nt,nt,nt,nt
Cc1cccc(NC2=NC(=S)N(c3ccc(C(=O)O)cc3)C23CCCCC3)c1,-5%,1%,24%,-5%,i,-8%,nt,nt,nt,nt
O=C(CCNC(=O)c1ccc(Cl)cc1)Nc1nc2ccccc2[nH]1,-4%,nt,12%,nt,i,-22%,nt,nt,nt,nt
COC(=O)NC(/C(C(=O)OC)=C(\C)NCc1ccccc1)c1ccccc1 (configuration not stated),nt,8%[10 µM],nt,-6%[10 µM],nt,nt,nt,nt,nt,nt
Cc1ccccc1-c1cc(C(=O)Nc2sc(C(=O)OC(C)C)c(C)c2C#N)c2ccccc2n1,3.5µM*,?,?,?,?,-35%,5.2µM*,1.5µM*,5.8µM*,55%
CCOc1ccc(CCN2C(=S)N([C@@H](Cc3ccccc3)CN3CCCC3CN3C(=S)NC[C@@H]3Cc3ccccc3)C[C@@H]2Cc2ccc(O)cc2)cc1 (some centres not stated),nt,nt,-2%,nt,?,nt,nt,nt,nt,nt
CN(c1ccccc1)S(=O)(=O)c1ccc(C(=O)Nc2nnc(C3CC3)s2)cc1,16%,-6%,27%,-2%,i,12%,nt,nt,nt,nt
Cc1ccc(-n2nc(-c3ccc(F)cc3)c3cnc4cc5c(cc4c32)OCO5)cc1C,-1%,nt,4%,nt,i,-4%,nt,nt,nt,nt
Cc1onc(-c2ccccc2)c1C(=O)N/N=C/c1ccco1,-11%,?,1%,-13%,i,-68%,nt,nt,nt,nt
CCOC(=O)c1c(NC(=O)CN2CCCCC2)sc2c1CCN(C(=O)OCC)C2,11µM*,-20%,-29%,8%,?,-9%,13µM*,?,18µM*,26%
CCOc1ccc2c(c1)c(N=NC(=N)N)c(O)n2C,-17%,-5%,12%,1%,i,-24%,nt,nt,nt,nt
COc1ccc(S(=O)(=O)N2CCOCC2)cc1NC(=O)CCNC(=O)c1ccc([N+](=O)[O-])cc1,-5%,nt,-22%,nt,i,4%,nt,nt,nt,nt
CC(=O)Oc1ccc2ccccc2c1C(NC(=O)Cc1ccccc1)c1ccccc1 (configuration not stated),10µM*,?,?,4%,?,-36%,29µM*,?,?,65%
CCc1cccc(C)c1NC(=O)C(NS(=O)(=O)c1ccc2c(c1)CCC(=O)N2)c1ccccc1 (configuration not stated),?,nt,10%,nt,i,-91%,nt,nt,nt,nt
CCCCCCCCN1C(=O)[C@H](CC(=O)N2CCOCC2)C[C@@]2(C(=O)OC)CCCCC=C12,nt,nt,-36%,nt,?,nt,nt,nt,nt,nt
CCOC(=O)N(C)c1c(CC)nc2c(OCc3ccc(F)cc3)cccn12,-11%,nt,-29%,nt,i,2%,nt,nt,nt,nt
O=C(COC(=O)c1ccco1)NCCc1ccc(Cl)cc1,2%,nt,nt,nt,?,-8%,nt,nt,nt,nt
N#Cc1c[nH]n2c(=O)c3c(nc12)CCCC3,nt,-2%,nt,-7%,nt,nt,nt,nt,nt,nt
Cc1cccc(N2CCN(C(=O)CCCSc3nc4ccccc4[nH]3)CC2)c1C,?,?,-22%,22µM*,i,-34%,?,?,13µM*,41%
CC(C)C[C@H]1CNC(=S)N1CC1CCCN1C[C@H](CC(C)C)N1C[C@H](Cc2ccc(O)cc2)N(CC2CCCCC2)C1=S (some centres not stated),10µM*,nt,?,nt,?,11µM*,?,?,?,?
Cc1nc2cc(-c3cccc(F)c3)nn2c(C)c1CCC(=O)NC(C)c1ccc2c(c1)OCCO2 (configuration not stated),?,?,?,-3%,i,-18%,?,-29%,29µM*,11%
ON=C1c2ccccc2-c2ccc(F)cc21,1.6µM*,nt,11%,nt,i,-16%,9.2µM*,?,-24%,55%
CC(C)(C)C(=O)/C(=C/c1ccc(Cl)cc1)n1cncn1,10µM*,?,nt,-20%,10µM*,-115%,21µM*,?,?,65%
COc1ccc(CNC(=S)N/N=C/c2ccc(O)c(OC)c2)cc1,11µM*,10µM*,12%,16µM*,i,-27%,-11%,-25%,-18%,1%

# Assay outcomes deposited in PubChem BioAssay by National Center for Advancing Translational Sciences (NCATS).
